AID504770: E. coli YBA685 growth inhibition, screen for V. cholerae RctB inhibitors. 130,000 compounds, 0.27% hits. z-score (no concentration beside the values). E. coli YBA685 rctB-dependent plasmid, OD600 growth, 3 h; hits give low values. AID 504770; in the data active means z-score below about -2, passing the limit was not always enough
MenB inh: Mtb MenB enzyme inhibition | AID 540299 | inhibition, % (no concentration beside the values) | P9WNP5 | MenB enzyme assay, absorbance read-out | 100,000 compounds, 0.43% hits; in the data active means inhibition above about 21%, passing the limit was not always enough
Target sequence (P9WNP5 whole entry, looked up): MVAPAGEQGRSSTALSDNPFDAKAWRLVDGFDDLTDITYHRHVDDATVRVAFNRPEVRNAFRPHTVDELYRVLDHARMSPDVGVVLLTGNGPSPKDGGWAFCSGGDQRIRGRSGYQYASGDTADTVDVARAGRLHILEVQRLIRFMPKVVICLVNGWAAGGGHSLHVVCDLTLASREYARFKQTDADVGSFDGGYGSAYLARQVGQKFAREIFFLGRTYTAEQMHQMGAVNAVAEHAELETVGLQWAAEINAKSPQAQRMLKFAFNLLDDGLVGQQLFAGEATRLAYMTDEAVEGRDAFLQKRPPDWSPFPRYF
PV pol inh: inhibitors of poliovirus RNA polymerase binding and polymerization. P03300. poliovirus polymerase elongation, fluorescence polarization; hits give low values. % elongation, % (compound at 16.7 µg/mL). 150,000 compounds, 0.66% hits; in the data active means % elongation below about 90%
Mtb MbtI inh: inhibitors of Mycobacterium tuberculosis siderophore enzyme MbtI; P9WFX0; purified MbtI enzyme, fluorescence intensity read-out; inhibition, % (no concentration beside the values); 100,000 compounds, 0.89% hits; in the data active means inhibition mostly above about 56%, no sharp cut-off; inactive means mostly below about 77%
Numbers without * were called inactive. This is a sample that favours compounds with a hit; in the whole collection about 1.5% have one here.

`O=C(Nc1ccc(N2C(=O)C=CC2=O)cc1Cl)c1ccco1` gave AID504770 -0.3, MenB inh 11, PV pol inh 99 and Mtb MbtI inh 96*.
Screening Cc1cc2cc(CNC(=O)CCCc3ccccc3)ccc2n1C returned AID504770 1.2.
Screening NC(=O)C(c1ccccc1)c1ncc(C(F)(F)F)cc1Cl (configuration not stated) returned AID504770 -2.7*.
For CC(C)C(NC(=O)c1ccc(F)cc1)C(=O)O (configuration not stated) the results were AID504770 -0.15.
For O=C(CSc1nc2ccccc2c(=O)n1Cc1ccco1)N1CCc2ccccc21 the results were AID504770 -1.9, MenB inh 6, PV pol inh 107 and Mtb MbtI inh -7.
Screening CC1SC(c2ccccc2)NC1=O (configuration not stated) returned AID504770 2, MenB inh -128, PV pol inh 100 and Mtb MbtI inh 91*.
COc1ccc(-c2nn[nH]n2)cc1 was read as AID504770 1.9, MenB inh 39*, PV pol inh 103 and Mtb MbtI inh 1.
`COC(=O)C1CN(CC(=O)Nc2cccnc2Cl)CCS1` (configuration not stated) gave AID504770 -0.05, MenB inh -27, PV pol inh 104 and Mtb MbtI inh -9.
For COc1ccc(C(=O)N2c3ccccc3CC2C)cc1 (configuration not stated) the results were AID504770 0.6, MenB inh 32*, PV pol inh 101 and Mtb MbtI inh 2.
`COc1ccc(CN2C(=O)C=CC2=O)cc1` gave AID504770 -1.4.
C=CCn1c(NC(=O)c2ccccc2)c(C(=O)OCC)sc1=S was read as AID504770 -0.05, MenB inh -137, PV pol inh 96 and Mtb MbtI inh 78*.
Screening Cc1sc(=[N+]2CCCCC2)sc1SCCC(=O)O returned AID504770 -0.05, MenB inh 0 and PV pol inh 104.
`COc1ccc2c(c1)Cc1sc(NC(=O)c3ccccc3)nc1-2` gave AID504770 0.6.
`O=C(NC(=O)N1CCCCC1)c1ccc(-c2csnn2)cc1` gave AID504770 1.1, MenB inh -7, PV pol inh 111 and Mtb MbtI inh -1.
For O=C(CCc1ccccc1)NN1CCOCC1 the results were AID504770 1.6, MenB inh -28, PV pol inh 97 and Mtb MbtI inh 2.
For CCc1ccc(C(=O)Nc2nncs2)cc1 the results were AID504770 0.55, MenB inh 13, PV pol inh 100 and Mtb MbtI inh 9.
O=S(=O)(NNc1nccc(-c2cccnc2)n1)c1cccc(C(F)(F)F)c1 was read as AID504770 -1, MenB inh 5, PV pol inh 101 and Mtb MbtI inh 55*.
CC1=CC(=O)C(N(C)c2ccccc2)=CC1=O was read as AID504770 -0.95, PV pol inh 103 and Mtb MbtI inh 85*.
Screening S=c1[nH]nc(Nc2cccc(Br)c2)s1 returned AID504770 -0.35, MenB inh -32, PV pol inh 102 and Mtb MbtI inh 98*.
Screening CN=C1S/C(=C\c2ccc(Cl)cc2)C(=O)N1C returned AID504770 0.05, MenB inh 6, PV pol inh 88* and Mtb MbtI inh 6.
For O=C1c2ccccc2C(=O)c2c1oc1c3c(ccc21)OCN(CCCN1CCOCC1)C3 the results were AID504770 -0.8, MenB inh -14, PV pol inh 86* and Mtb MbtI inh -3.
O=C(O)CCSC1CC(=O)N(c2ccc(F)cc2)C1=O (configuration not stated) was read as AID504770 -0.15, MenB inh 4, PV pol inh 100 and Mtb MbtI inh -3.
CS(=O)(=O)c1ncc(Cl)c(C(=O)Nc2cccc(Cl)c2)n1 was read as AID504770 -0.95, MenB inh 10, PV pol inh 102 and Mtb MbtI inh 81*.
`CCc1nc2sc3c(NCCN(C)C)ncnc3c2c2c1CCCC2` gave AID504770 -0.65.
For O=c1cc(-c2c(F)c(F)c(F)c(F)c2F)oc2c(F)c(F)c(F)c(F)c12 the results were AID504770 2.6, MenB inh -31, PV pol inh 90* and Mtb MbtI inh 29.
`Cc1cc(C)c2c(/N=N/N3CCCCCC3)[nH]nc2n1` gave AID504770 -4*, MenB inh -21, PV pol inh 101 and Mtb MbtI inh 1.
Screening N#CCn1ccn(-c2ccc(F)c(Cl)c2)c(=O)c1=O returned AID504770 -1.2, MenB inh -13, PV pol inh 103 and Mtb MbtI inh -9.
Screening N#CCOC(=O)c1cc(=O)c2ccccc2o1 returned AID504770 0.25, MenB inh 2, PV pol inh 74* and Mtb MbtI inh -13.
For CS(=O)(=O)N(CC(=O)NC12CC3CC(CC(C3)C1)C2)c1ccc2c(c1)OCO2 the results were AID504770 -0.6, MenB inh 2 and Mtb MbtI inh -2.
`COc1ccc(NC(=O)c2cc3ccc(O)cc3o/c2=N\O)cc1` gave AID504770 -0.15, MenB inh 32*, PV pol inh 101 and Mtb MbtI inh 8.
`COC(=O)c1sc(NC(=O)COc2ccc(OC)cc2)c(C#N)c1C` gave AID504770 -0.5, MenB inh -20 and PV pol inh 83*.
`Cc1c(C(=O)Nc2ccncc2)oc2ccccc12` gave AID504770 0.6, MenB inh 38*, PV pol inh 101 and Mtb MbtI inh -3.
CC(C)C(=O)Nc1ccc2nc(SCC(=O)N3CCc4ccccc43)sc2c1 was read as PV pol inh 83*.
CC(CCc1ccco1)NC(=O)Cn1ncc2c(Cl)cccc21 (configuration not stated) was read as AID504770 0.75, MenB inh -14, PV pol inh 103 and Mtb MbtI inh 18.
Fc1ccc(C2=Nn3c(Cc4ccccc4)nnc3SC2)cc1 was read as AID504770 -0.25, PV pol inh 104 and Mtb MbtI inh -12.
Screening O=C(Cc1nc2ccccc2[nH]1)c1cccs1 returned AID504770 -1.7, PV pol inh 22* and Mtb MbtI inh 5.
For O=c1[nH]nc(Sc2ncn[nH]2)c(=O)[nH]1 the results were AID504770 -0.7, MenB inh -8, PV pol inh 98 and Mtb MbtI inh 10.
Screening COc1cc(Cl)c(C)cc1NC(=S)N(Cc1ccccc1C)CC1CCC(C(=O)O)CC1 (configuration not stated) returned AID504770 -0.2, MenB inh -11, PV pol inh 98 and Mtb MbtI inh 52*.

Screening results as filed in PubChem BioAssay.
